Test [1] is described as follows: qHTS Screen of the MIPE 4.0 Collection Against Ewings Sarcoma (TC71) (AID 1259253). Note: nearly all actives have a fitted effect of over 40% in size. The method, boiled down: (§1)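 Dose series incubated 48 h with cells in RPMI plus 5% FBS, glutamine and penicillin/streptomycin; cell viability then quantified via CellTiter-Glo.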
A short description of test [2]: qHTS Screen of the MIPE 4.0 Collection Against Ewings Sarcoma (EW8) (AID 1259255). Note: nearly all actives have a fitted effect of over 35% in size. In a few lines:
as §1

A short description of test [3]: qHTS Screen of the MIPE 4.0 Collection Against Ewings Sarcoma (TC32) (AID 1259256). Note: nearly all actives have a fitted effect of over 45% in size. In a few lines: as §1
A general note: qHTS replaces the single test concentration by a dilution series.

Inconclusive results are not listed. Active and inactive are the calls of the source. Calls come from the whole dose curve; as a rule, active = well fitted inhibition curve with a large enough effect; inconclusive = small, poorly fitted or top-dose-only effect; inactive = no such curve, though single readings can be large or run the other way.
Potency is the fitted concentration of half-maximal effect.

As for `O=c1cc(-c2ccccc2)oc2cc(O)c(O)c(O)c12`, in test [1], the Potency is 23.5 µM (active).
As to `CC1(C)CCC2=C(O1)c1ccccc1C(=O)C2=O`, the Potency in test [1] is 26.4 µM (active); in test [2], 23.5 µM (active).
For `O=C1NC(=O)C(=Cc2ccc(-c3ccc(F)cc3)o2)S1`, the Potency in test [1] was 23.5 µM (active). Also, in test [2], the Potency entry was “inactive”.
For `O=C1NC(=O)C(=Cc2ccc3nccnc3c2)S1` the same measures were 11.5 µM (active) and 9.11 µM (active).
For the compound `CC1(C)CCC(CN2CCN(c3ccc(C(=O)NS(=O)(=O)c4ccc(NCC5CCOCC5)c([N+](=O)[O-])c4)c(Oc4cnc5[nH]ccc5c4)c3)CC2)=C(c2ccc(Cl)cc2)C1`, in test [1], the Potency is 23.5 µM (active).
Take `CCc1ccc(OCc2ccccc2C(=O)Nc2ccc3nc(C)cc(N)c3c2)cc1`: the Potency in test [1] is 7.43 µM (active); in test [2], 7.43 µM (active); in test [3] it was 9.35 µM (active).
Regarding `CC(C)=CC[C@@H](O)C1=CC(=O)c2c(O)ccc(O)c2C1=O`, the Potency in test [1] is 2.35 µM (active).
As to `NC(=O)c1cccc2[nH]c(-c3ccc([C@H]4CCCN4)cc3F)nc12`, the Potency in test [1] was 14.8 µM (active); in test [2], 18.7 µM (active); in test [3], 11.8 µM (active).
On to `C[C@H]1[C@H](NC(=O)C(=NOC(C)(C)C(=O)O)c2csc(N)n2)C(=O)N1S(=O)(=O)O`, for which the Potency result in test [1] and in test [2] was “inactive” in each case.
`O=c1c(-c2ccc(O)cc2)coc2cc(OC3O[C@H](CO)[C@H](O)[C@H](O)[C@H]3O)cc(O)c12` (stereo partly specified): the Potency in test [1] is 7.43 µM (active); in test [2], 18.7 µM (active); in test [3], 10.5 µM (active).
In the case of `O=C(O)c1ccccc1C(=O)Nc1ccc(-c2ccccc2)cc1`, the Potency result in test [1] and in test [2] was “inactive” in each case.
Take `COc1ccc(-c2coc3cc(O)ccc3c2=O)cc1`: the Potency result in test [1], in test [2] and in test [3] was “inactive” in each case.
Consider `CN(C)c1cc(NC(=O)CNC(C)(C)C)c(O)c2c1C[C@@H]1C[C@H]3[C@H](N(C)C)C(=O)C(C(N)=O)=C(O)[C@@]3(O)C(=O)C1=C2O`, for which the Potency entry in test [1], in test [2] and in test [3] was “inactive” in each case.
Turning to `O=C(O)C=Cc1ccc(O)c(O)c1`, the Potency was 18.7 µM (active) in test [1], 23.5 µM (active) in test [2] and 20.9 µM (active) in test [3].
For `CC[C@@]1(O)C[C@H](O[C@H]2C[C@H](N(C)C)[C@H](O[C@H]3C[C@H](O)[C@H](O[C@H]4CCC(=O)[C@H](C)O4)[C@H](C)O3)[C@H](C)O2)c2c(cc3c(c2O)C(=O)c2c(O)cccc2C3=O)[C@@H]1C(=O)OC` the same measures were 0.187 µM (active), 0.296 µM (active) and “inactive”.
The like results for `C=C1C(=O)[C@@]23C(CC[C@@H]1[C@H]2O)[C@@]12CO[C@]3(O)[C@@H](O)[C@@H]1C(C)(C)CC[C@@H]2O` (stereo partly specified) were, in that order, 6.62 µM (active), 4.18 µM (active) and 5.26 µM (active).
With `O=c1cc(-c2ccc(O)cc2)oc2cc(O)cc(O)c12`, the Potency in test [1] was 20.9 µM (active); in test [2], 23.5 µM (active).
For `O=C1c2ccccc2-[n+]2ccc3c([nH]c4ccccc43)c21`, the Potency is 0.935 µM (active) in test [1], 1.18 µM (active) in test [2] and 0.743 µM (active) in test [3].
On to `CC=C(C)C(=O)O[C@H]1C(C)=C[C@]23C(=O)[C@@H](C=C(CO)[C@@H](O)[C@]12O)[C@H]1[C@@H](C[C@H]3C)C1(C)C`, for which the Potency in test [1] is 8.33 µM (active).
As to `C[N+](C)(C)CC(=O)O`, the Potency result in test [1], in test [2] and in test [3] was “inactive” each time.
In the case of `c1ccc2c(Cc3c[nH]c4ccccc34)c[nH]c2c1`, the Potency in test [1] is 4.18 µM (active); in test [2], 14.8 µM (active); in test [3] it was 4.18 µM (active).
Consider `CC(=NNC(=S)N1CCC1)c1ccccn1`, for which the Potency in test [1] is 0.0053 µM (active).
Same read-out and setting: the same measure for `COc1ccc2c3c1OC1C[C@@H](O)C=C[C@@]31CCN(C)C2` (stereo partly specified): 20.9 µM (active).
Take `Nc1ncnc2c1ncn2[C@@H]1O[C@@H](CO)[C@H](O)[C@H]1O`: the Potency result in test [1], in test [2] and in test [3] was “inactive” throughout.
Consider `CC(C)C(=O)Oc1ccc(CO)cc1[C@H](CCN(C(C)C)C(C)C)c1ccccc1`, for which the Potency result in test [1] and in test [2] was “inactive” throughout.
On to `COc1ccc(-c2cc(=O)c3c(O)cc(O)cc3o2)cc1O`, for which the Potency is 9.35 µM (active) in test [1], 13.2 µM (active) in test [2] and 14.8 µM (active) in test [3].
For the compound `O=c1c(O)c(-c2ccc(O)cc2)oc2cc(O)cc(O)c12`, the Potency was 18.7 µM (active) in test [1] and 11.8 µM (active) in test [2].
Turning to `NC(=O)c1ccc2nc(-c3ccc(Oc4ccc(Cl)cc4)cc3)[nH]c2c1`, the Potency in test [1] was 0.526 µM (active).
Consider `CC#CCn1c(N2CCC[C@@H](N)C2)nc2c1c(=O)n(Cc1nc(C)c3ccccc3n1)c(=O)n2C`, for which the Potency in test [1] was 26.4 µM (active).
Turning to `Cc1c(O)cccc1C(=O)N[C@@H](CSc1ccccc1)[C@H](O)CN1C[C@H]2CCCC[C@@H]2C[C@@H]1C(=O)NC(C)(C)C`, the Potency in test [1] is 20.9 µM (active); in test [2], 23.5 µM (active).
As for `NC(=O)c1cnc(-c2ccc(C3(N)CCC3)cc2)c(-c2ccccc2)c1`, the Potency result in test [1] is “inactive”.
Regarding `NC[C@@H]1O[C@@H](O[C@H]2[C@@H](O)[C@H](O[C@@H]3[C@@H](O)[C@@H](N)C[C@H](N)[C@H]3O[C@H]3O[C@H](CN)[C@@H](O)[C@@H](O)[C@H]3N)O[C@H]2CO)[C@H](N)[C@@H](O)[C@@H]1O`, the Potency entry in test [1] and in test [2] was “inactive” throughout.
Consider `O=C(CCN1CCN(C(=O)OCc2cc(Cl)cc(Cl)c2)CC1)c1ccc2[nH]c(=O)oc2c1`, for which the Potency entry in test [1], in test [2] and in test [3] was “inactive” in each case.
